Assay results published in PubChem BioAssay (NCATS).
Inconclusive results are not listed. Values without a mark were called inactive. Calls of active or inactive are those of the source. The call rests on the fitted dose curve; in most records, active means well fitted activation curve with a large enough effect in the main read-out, with a control signal flat (not every such curve was filed as active); inconclusive means small, poorly fitted or top-dose-only effect, or effect the other way, or a change in a side signal; inactive means flat fitted curve, though single readings scatter.

biological target: 3',5'-cyclic-AMP phosphodiesterase 4B (Homo sapiens) (UniProt Q07343); assay: qHTS Assay for Inhibitors of PDE-IV (AID 607); details: HEK293 ACTOne CNG channel cells, membrane potential fluorescence; series mostly up to 22.9 µM; activation (PDE inhibition): at the top concentration; further: % of control where 0% means no effect
Procedure, shortened: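 ACTOne HEK293 cells carry a modified cAMP-gated CNG channel and express endogenous PDE4; plated 1000 cells/well, compounds up to 22.9 uM final. Membrane-potential dye fluorescence (ex 535/em 590) was read; parental cells received 10 uM forskolin + 100 uM RO 20-1724.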

Chain of 3',5'-cyclic-AMP phosphodiesterase 4B (Homo sapiens) (Q07343 whole entry, looked up): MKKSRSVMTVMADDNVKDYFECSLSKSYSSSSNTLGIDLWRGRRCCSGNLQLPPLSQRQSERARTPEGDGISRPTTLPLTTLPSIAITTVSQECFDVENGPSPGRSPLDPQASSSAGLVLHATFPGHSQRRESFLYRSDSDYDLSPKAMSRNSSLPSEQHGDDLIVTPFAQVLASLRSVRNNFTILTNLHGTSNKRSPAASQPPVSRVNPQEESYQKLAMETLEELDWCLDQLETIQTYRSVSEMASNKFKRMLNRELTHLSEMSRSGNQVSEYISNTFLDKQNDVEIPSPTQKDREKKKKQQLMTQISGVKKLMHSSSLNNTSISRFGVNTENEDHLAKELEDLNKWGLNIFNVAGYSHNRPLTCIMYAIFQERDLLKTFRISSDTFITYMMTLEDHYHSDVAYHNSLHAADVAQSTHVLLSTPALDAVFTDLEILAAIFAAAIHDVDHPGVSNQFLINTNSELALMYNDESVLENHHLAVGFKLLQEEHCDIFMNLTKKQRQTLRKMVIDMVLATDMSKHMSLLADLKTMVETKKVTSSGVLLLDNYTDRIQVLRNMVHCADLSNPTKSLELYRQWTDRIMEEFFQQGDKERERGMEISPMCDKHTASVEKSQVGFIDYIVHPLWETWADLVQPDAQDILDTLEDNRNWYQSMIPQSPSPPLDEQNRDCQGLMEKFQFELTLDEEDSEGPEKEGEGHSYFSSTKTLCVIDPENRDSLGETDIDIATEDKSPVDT

SMILES | activation (PDE inhibition) | outcome
Cc1c(NC(C)C)c(=O)n(-c2ccccc2)n1C | 10.4% | –
CC[N+](C)(CC)CCOC(=O)C1c2ccccc2Oc2ccccc21 | 4.24% | –
NC(=O)CC[C@@H](N)C(=O)O | -10.1% | –
CCN(CC)CCc1nc(-c2ccccc2)no1 | 2.33% | –
CC(=O)N[C@@H](CC(C)C)C(=O)O | -7.28% | –
Cn1c(=O)c2c(ncn2CCO)n(C)c1=O | -7.73% | –
C[C@@H]1CCC[C@H](C)N1 | 2.33% | –
CC(C)=CCC/C(C)=C/CO | -0.282% | –
CC(=O)SC[C@@H](Cc1ccccc1)C(=O)NCC(=O)OCc1ccccc1 | -17.4% | –
CCOC(=O)[C@H](CCc1ccccc1)N[C@@H](C)C(=O)N1CCC[C@H]1C(=O)O | -0.998% | –
O=S1(=O)OC(c2ccc(O)cc2)(c2ccc(O)cc2)c2ccccc21 | -2.25% | –
CN1C(C)(C)CCCC1(C)C | – | inactive
CN(C(=O)c1c(O)c2ccccc2n(C)c1=O)c1ccccc1 | 4.79% | –
COc1ccc2cc(CCC(C)=O)ccc2c1 | -0.94% | –
COc1ccc(NS(=O)(=O)c2ccc(N)cc2)nn1 | -5.53% | –
O=C(O)c1ccccc1OP(=O)(O)O | 0.934% | –
Cc1ncc(CO)c(CN)c1O | 7.05% | –
CC(C)(C)C(=O)OCOC(=O)[C@@H]1N2C(=O)[C@@H](NC(=O)[C@H](N)c3ccccc3)[C@H]2SC1(C)C | 6.84% | –
NCc1ccc(S(N)(=O)=O)cc1 | -14.8% | –
Cc1c(NC(=O)c2cccnc2)c(=O)n(-c2ccccc2)n1C | 11.6% | –
CN/C(=C\[N+](=O)[O-])NCCSCc1csc(CN(C)C)n1 | 5.67% | –
O=C(Cn1ccnc1[N+](=O)[O-])NCCO | -0.632% | –
CCCCC1(COC(=O)CCC(=O)O)C(=O)N(c2ccccc2)N(c2ccccc2)C1=O | 21.9% | –
NC(N)=NS(=O)(=O)c1ccc(N)cc1 | -4.09% | –
Cc1cc(NC(=O)C2=C(O)c3ccccc3S(=O)(=O)N2C)no1 | 3.18% | –
CC[N+](CC)(CC(=O)Nc1c(C)cccc1C)Cc1ccccc1 | -1.17% | –
NS(=O)(=O)c1ccc(C(=O)O)cc1 | 8.57% | –
O=C(O)c1ccccc1C(=O)Nc1ccc(S(=O)(=O)Nc2nccs2)cc1 | -10.6% | –
